111 compounds from PubChem BioAssay AID1117361 (Southern Research Institute, 2015) can be followed below.

Screen size: about 3,600 compounds; about 900 (25%) were called active. How the calls were made is not given here. A selection follows. Results with a measured potency or affinity are listed apart.

The target of the assay is Protein Tat (Human immunodeficiency virus type 1 group M subtype B (isolate HXB2)) (UniProt P04608). In words: inhibitors of Tat binding to TAR RNA, dose response, counter-screen for Vif-APOBEC3G degradation inhibitor project, biochemical, fluorescence polarization, FAM-labeled TAR RNA (AID 1117361). The following applies: outcome: dose series up to 100 µM unless noted; series mostly up to 100 µM. (In general: A counterscreen serves to expose hits that act by an unwanted route or on another target.)
In the case of `O=C(Nc1cnccn1)c1csc2ccccc12`, the outcome was inactive.

On to `Clc1ccc2c(c1)nc1n2CCCC1`, for which the result was inactive.

Turning to `COc1ccc(CCNS(=O)(=O)CCNC(=O)c2ccc3c(c2)OCO3)cc1`, the outcome was inactive.

`O=C1NCC(O)=C1C=NC12CC3CC(CC(C3)C1)C2`: the compound was called inactive.

`CCn1ncc(/C=N/NS(=O)(=O)c2ccc(Cl)cc2)c1C`: the compound was called inactive.

With `C=CCN(CC=C)S(=O)(=O)c1ccc(C(=O)Nc2nnc(COC)o2)cc1`, the compound was classed as inactive.

For the compound `Cc1cccc(OCc2nc(C)cc(=O)[nH]2)c1`, the call was inactive.

Take `O=C(CNC(=O)c1ccc(Cl)cc1Cl)OCc1nnc(-c2ccccc2Br)o1`: the compound was called inactive.

Take `Clc1ccc(-c2ccc(SCc3ccccn3)nn2)cc1`: the compound was classed as inactive.

`CCCOc1ccccc1C1CC(=O)NC2=C1C(=O)CCC2` (stereo unspecified): the outcome was inactive.

Turning to `COc1ccccc1-c1nnc(SCC(=O)NCc2c(C)c(Cl)cc(C(C)C)c2O)o1`, the compound was called inactive.

For `O=C(Cn1c(=O)[nH]c2ccccc2c1=O)N1CCN(c2cccc(Cl)c2)CC1`, the outcome was inactive.

As for `N#CC(C(=O)NCc1ccco1)c1nc2ccccc2nc1N1CCOCC1` (stereo unspecified), the compound was classed as inactive.

For the compound `Cc1ccnc(-n2c(CCN3C(=O)c4ccccc4C3=O)nc3ccccc3c2=O)c1`, the compound was called inactive.

With `CC(C)C(NC(N)=O)C(=O)NC1CCCCC1` (stereo unspecified), the outcome was inactive.

Turning to `O=C(O)c1cccc(CSc2nnc(COc3ccccc3)o2)c1`, the outcome was inactive.

Take `COc1cc2c(cc1OC)C(=O)C(Br)CC2` (stereo unspecified): the call was inactive.

In the case of `COc1cc(NC(=O)NCCN2CCN(c3ccc(Cl)cc3)CC2)ccc1C`, the result was inactive.

For the compound `COc1cc(CCC(=O)Nc2cccc(C(F)(F)F)c2)cc(OC)c1OC`, the call was inactive.

On to `Cc1ccc(NS(=O)(=O)c2ccc(OCC(=O)Nc3cccc([N+](=O)[O-])c3)c(C)c2)cc1`, for which the call was inactive.

As to `CCNC(=S)Nc1ccc(N(c2ccccc2)C(C)C)cc1`, the outcome was inactive.

For `O=C(Cn1cnc2c(nnn2Cc2ccc(Cl)cc2)c1=O)NCc1ccco1`, the outcome was inactive.

As for `CCOC(=O)c1cc2c(n(-c3ccccc3)c1=O)CC(C)(C)CC2=O`, the compound was called inactive.

Turning to `CC1Cc2ccccc2N1C(=O)C1CCN(S(=O)(=O)Cc2ccccc2)CC1` (stereo unspecified), the result was inactive.

Turning to `CC1Cc2ccccc2N1Cc1nc2cc(C(F)(F)F)ccc2c(=O)[nH]1` (stereo unspecified), the result was inactive.

Take `CCOc1cccc(C(=O)Nc2ccccc2OC(F)F)c1`: the call was inactive.

Regarding `CCC1(CC)C(=O)NC(=O)NC1=NCCc1ccc(O)cc1`, the outcome was inactive.

In the case of `Cc1noc(C)c1S(=O)(=O)Nc1ccc2c(c1)C(=O)N([C@@H](C)CO)C[C@H](C)[C@@H](CN(C)Cc1ccc(C(F)(F)F)cc1)OCCCC[C@H](C)O2`, the outcome was inactive.

For the compound `COc1cccc(-c2nc(-c3cccs3)no2)c1`, the call was inactive.

In the case of `CCCCCOc1ccc(C2C(C(C)=O)=C(C)Nc3ncnn32)cc1OC` (stereo unspecified), the compound was classed as inactive.

Turning to `Cc1ccc(NC(=O)CCCCCC2NC(=O)NC2C)cc1` (stereo unspecified), the call was inactive.

On to `N#Cc1ccccc1NC(=O)CNc1ccc(Cl)c(C(F)(F)F)c1`, for which the compound was called inactive.

As for `CC1CC(C)CN(C(=O)CSCC(=O)O)C1` (stereo unspecified), the call was inactive.

In the case of `CC(C)C(c1nnnn1C1CCCCC1)N1CCN(c2ncccn2)CC1` (stereo unspecified), the result was inactive.

As to `O=C(CSc1c(Cl)cccc1Cl)N1CCC(c2nc3ccccc3s2)CC1`, the call was inactive.

On to `CCN1CCC(=NNC(=O)CC23CC4CC(CC(C4)C2)C3)CC1`, for which the compound was called inactive.

As to `CCCCCCNS(=O)(=O)c1ccccc1Br`, the compound was classed as inactive.

Turning to `CCCC1(C(=O)O)NC(c2ccc(OC)cc2O)C2C(=O)N(c3ccc(OC)cc3)C(=O)C21` (stereo unspecified), the call was inactive.

Take `Cc1cccc2sc(NNC(=O)c3ccc(S(=O)(=O)N4CC(C)CC(C)C4)cc3)nc12` (stereo unspecified): the outcome was inactive.

Consider `Cc1cc(NC(=O)CC(CN(C)S(=O)(=O)c2ccccc2)c2ccccc2)no1` (stereo unspecified), for which the compound was classed as inactive.

Regarding `COc1cccc(-c2nnc(SCC(=O)N3CCOCC3)o2)c1`, the outcome was inactive.

As to `Cc1occc1-c1nnc(SCC(=O)N(C)C)o1`, the compound was called inactive.

Take `COc1ccc(N(C(=O)c2ccccc2OC)C2C=CS(=O)(=O)C2)c(OC)c1` (stereo unspecified): the call was inactive.

For the compound `COc1ccc(S(=O)(=O)N(CC(=O)O)c2ccccn2)cc1`, the call was inactive.

With `O=[N+]([O-])c1ccccc1NC(=S)N/N=C/c1ccc(O)c(O)c1`, the compound was called inactive.

For the compound `Cn1ccnc1Sc1ccc(/C=N/NC(=O)c2ccccc2O)cc1[N+](=O)[O-]`, the compound was called inactive.

Consider `Cc1cc(NC(=O)Cn2cnc3c(nnn3-c3cccc(F)c3)c2=O)no1`, for which the result was inactive.

In the case of `C/C(=N\OCC(=O)NC12CC3CC(CC(C3)C1)C2)c1cc2ccccc2o1`, the compound was classed as inactive.

In the case of `CC1CCC(NC(=O)CCS(=O)(=O)c2ccc3c(c2)CCN3C(=O)C2CC2)CC1` (stereo unspecified), the result was inactive.

In the case of `CN1CCN(NC(=O)c2ccc(S(=O)(=O)N3CC4(C)CC3CC(C)(C)C4)cc2)CC1` (stereo unspecified), the compound was classed as inactive.

Regarding `COc1cc(NC(=O)CCn2c(=O)[nH]c3ccsc3c2=O)cc(OC)c1`, the compound was classed as inactive.

As to `O=C(O)CCCCC1SCC2NC(=O)NC21` (stereo unspecified), the result was inactive.

As for `CCCN(CCC)CCCNC(=O)c1cn(CCOC)c(=O)c2c1c1ccccc1n2C`, the result was inactive.

With `Cc1cc(NC(=O)C2CCCC2)n(-c2nc3ccccc3[nH]2)n1`, the call was inactive.

`O=C1CCCCC1Oc1ccc2ccc(=O)oc2c1` (stereo unspecified): the compound was called inactive.

As to `CSc1ccc(C2C(C#N)=C(N)Oc3c2ccc(=O)c2c(C)oc(C)c32)cc1` (stereo unspecified), the outcome was inactive.

For the compound `Cc1cc(-c2[nH]nc3c2C(c2cccc(O)c2)C(C#N)=C(N)O3)c(C)s1` (stereo unspecified), the compound was called inactive.

On to `N=C(N)c1ccc(N=Nc2c(O)ccc3c2[nH]c2ccccc23)cc1`, for which the compound was classed as inactive.

Turning to `CCOC(=O)c1cc2ccc(OC)c(OC)c2c(=O)s1`, the result was inactive.

Consider `CCOC(=O)CSc1nc(CC)nc2ccccc12`, for which the result was inactive.

For the compound `CC(c1nnnn1C1CCCCC1)N(Cc1ccccc1)Cc1cccnc1` (stereo unspecified), the call was inactive.

In the case of `Cc1cccc(C(=O)Nc2nnc(Cc3c[nH]c4ccccc34)s2)c1`, the call was inactive.

In the case of `CCNS(=O)(=O)c1ccc(-c2ccc(-n3cnnn3)cc2)cc1`, the compound was classed as inactive.

For `CC(=O)c1ccc(S(=O)(=O)Nc2cccc(-c3ccc(N4CCOCC4)nn3)c2)cc1`, the compound was called inactive.

Turning to `CCC(C)n1c(-c2cccc(S(=O)(=O)N3CCOCC3)c2)n[nH]c1=S` (stereo unspecified), the compound was called inactive.

Consider `O=C(Oc1cccnc1)c1ccc(Cl)cc1`, for which the outcome was inactive.

Take `Cc1ccc(S(=O)(=O)N2CCCC2C(=O)N(C)Cc2cccs2)cc1` (stereo unspecified): the compound was classed as inactive.

On to `Cc1cc(O)c(C(C)C)cc1NC1=NS(=O)(=O)c2ccccc21`, for which the call was inactive.

Turning to `CCCCS(=O)CC(O)COCC` (stereo unspecified), the compound was called inactive.

As for `Cc1cc(Cl)c(S(=O)(=O)NCC2CCCO2)cc1OCC(=O)NC1CCCCC1` (stereo unspecified), the call was inactive.

Regarding `CC(C)(C)c1ccccc1OCCOCCSc1ncccn1`, the call was inactive.

For the compound `O=C(CCCc1ccccc1)N1CCN(c2ccc([N+](=O)[O-])cc2)CC1`, the outcome was inactive.

For `CC(C)OC(=O)/C(=C\C=C\c1ccccc1)NC(=O)c1ccccc1`, the outcome was inactive.

With `O=C(CCc1ccc(S(=O)(=O)N2CCOCC2)cc1)OCc1nc2ccccc2s1`, the call was inactive.

Regarding `O=C1c2ccccc2C(Nc2ccc(F)c(Cl)c2)N1c1ccccn1` (stereo unspecified), the compound was called inactive.

Take `CCn1c(SCC(=O)n2c(C)c(C)c3ccccc32)nnc1-c1ccco1`: the call was inactive.

As to `NC(=O)c1ccccc1NC(=O)/C=C/c1ccc(Cl)cc1`, the compound was classed as inactive.

`CCCCC(=O)Nc1ccc(NC(=O)c2ccc3c(c2)OCO3)cc1OC`: the compound was classed as inactive.

Consider `CCn1c(-c2csc(-c3ccc(Cl)cc3)n2)n[nH]c1=S`, for which the result was inactive.

Regarding `COc1ccc(N2CCC(CNS(=O)(=O)c3cccc(C(F)(F)F)c3)C2)cc1` (stereo unspecified), the compound was called inactive.

Regarding `COc1ccc(NC(=O)CN2CCN(c3ccc(F)cc3)CC2)cc1Cl`, the outcome was inactive.

Take `COc1ccc(-c2nc(C#N)c(NCc3ccccc3Cl)o2)cc1OC`: the compound was called inactive.

For the compound `O=C(c1cccc(C(F)(F)F)c1)C1CCCN(C(=O)CCCN2CCCC2=O)C1` (stereo unspecified), the compound was classed as inactive.

Consider `CCc1nnc(NC(=O)c2ccc(-c3ccccc3Cl)o2)s1`, for which the call was inactive.

Turning to `CCOC(=O)C1CC(CN2C(=O)c3ccccc3C2=O)OC1=O` (stereo unspecified), the result was inactive.

For `CCOC(=O)c1c(C)nn(Cc2cccc(Cl)c2)c1N`, the call was inactive.

In the case of `Nc1ncnc2c1cnn2C1CCCCC1`, the result was inactive.

Consider `COc1ccccc1N1CCN(CCc2n[nH]c(=S)n2-c2ccccc2)CC1`, for which the compound was called inactive.

Take `S=c1[nH]nc(COc2ccc(Cl)cc2)n1Cc1ccccc1`: the outcome was inactive.

For `O=C1N(Cc2cccnc2)C[C@@H]2C[C@@H](c3ccc4nsnc4c3)N3CCC[C@@]123`, the outcome was inactive.

Take `COc1cccc(C(=O)N2CCN(Cc3nc(CC4CC4)no3)CC2)c1`: the compound was classed as inactive.

For `O=C1CCCC(O)=C1C=Nc1ccc(O)cc1`, the compound was classed as inactive.

As to `COc1ccc(N=CC2=C(O)CCCC2=O)cc1`, the compound was called inactive.

In the case of `CC1CN(C(=O)COC(=O)Cc2ccc(Cl)cc2)CC(C)O1` (stereo unspecified), the outcome was inactive.

For the compound `CCCCn1c(C)nc2c(=O)n(C)c(=O)[nH]c21`, the compound was classed as inactive.

Take `CCN(CC)CCN1C(=O)C(=O)/C(=C(/O)c2ccc(C)cc2)C1c1ccncc1` (stereo unspecified): the outcome was inactive.

In the case of `CC(OC(=O)/C=C/c1ccco1)C(=O)NC1CCCCC1` (stereo unspecified), the outcome was inactive.

As for `CN(C1CCCCC1)S(=O)(=O)c1cccc(C(=O)OCC(=O)NC2CCCc3ccccc32)c1` (stereo unspecified), the result was inactive.

Turning to `CCCc1nc2ccccc2c(C(=O)OCC(=O)N2CCc3ccccc32)c1CC`, the compound was called inactive.

Consider `Cc1nc2ccc(NC(=O)c3cc(S(=O)(=O)N4CCOCC4)ccc3C)cc2s1`, for which the call was inactive.

Turning to `COc1ccc(OCCOC(=O)c2cccc(-n3cnnn3)c2)cc1`, the outcome was inactive.

As for `COc1ccc(C(C)(C)C)cc1NC(=O)C1C2C=CC(C2)C1C(=O)O` (stereo unspecified), the call was inactive.

For the compound `c1coc(-c2nc3nc4ccccc4n3nc2-c2ccco2)c1`, the compound was classed as inactive.

For the compound `Cc1nc2nc(-c3ccco3)nn2c(C)c1Cl`, the result was inactive.

In the case of `CC1CCc2nc(NC(=O)c3ccco3)sc2C1` (stereo unspecified), the compound was classed as inactive.

Turning to `O=C(Nc1nc(-c2ccco2)c(-c2ccco2)s1)c1ccc(F)cc1F`, the result was inactive.

As for `Cc1cc(-c2ccco2)n(-c2ccccc2)n1`, the compound was called inactive.

Turning to `O=C1CN(C(=O)COC(=O)c2oc3ccccc3c2COc2ccccc2)c2ccccc2N1`, the result was inactive.

For `Cc1cc(C(=O)Nc2c(C)cccc2C)n(-c2ccccc2)n1`, the compound was called inactive.

On to `Cc1ccc(NC(=O)CSc2nnc([C@H](C)NC(=O)OC(C)(C)C)o2)c(C)c1`, for which the outcome was inactive.

For `Cn1c2ccccc2c2c(C(=O)O)cn(C3CCCC3)c(=O)c21`, the compound was classed as inactive.
